The values below come from the supplement of paper PMC10849652.

The full data set covers some 7,900 targets. This sample favours those with a hit. About 0.6% of all pairs of compound and target were hits. A number with no mark means an inactive call.

UniProt O95149, sequence (O95149 whole entry, looked up): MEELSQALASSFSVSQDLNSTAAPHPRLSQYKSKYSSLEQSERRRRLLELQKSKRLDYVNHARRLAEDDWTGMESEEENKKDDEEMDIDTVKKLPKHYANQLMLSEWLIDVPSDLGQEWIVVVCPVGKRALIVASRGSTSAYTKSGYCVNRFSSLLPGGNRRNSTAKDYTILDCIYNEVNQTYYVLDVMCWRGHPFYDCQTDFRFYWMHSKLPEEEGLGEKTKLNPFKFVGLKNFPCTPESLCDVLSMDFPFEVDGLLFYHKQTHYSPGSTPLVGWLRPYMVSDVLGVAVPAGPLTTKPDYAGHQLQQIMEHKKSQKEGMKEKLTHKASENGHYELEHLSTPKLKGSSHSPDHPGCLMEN
UniProt P31641, sequence (P31641 whole entry, looked up): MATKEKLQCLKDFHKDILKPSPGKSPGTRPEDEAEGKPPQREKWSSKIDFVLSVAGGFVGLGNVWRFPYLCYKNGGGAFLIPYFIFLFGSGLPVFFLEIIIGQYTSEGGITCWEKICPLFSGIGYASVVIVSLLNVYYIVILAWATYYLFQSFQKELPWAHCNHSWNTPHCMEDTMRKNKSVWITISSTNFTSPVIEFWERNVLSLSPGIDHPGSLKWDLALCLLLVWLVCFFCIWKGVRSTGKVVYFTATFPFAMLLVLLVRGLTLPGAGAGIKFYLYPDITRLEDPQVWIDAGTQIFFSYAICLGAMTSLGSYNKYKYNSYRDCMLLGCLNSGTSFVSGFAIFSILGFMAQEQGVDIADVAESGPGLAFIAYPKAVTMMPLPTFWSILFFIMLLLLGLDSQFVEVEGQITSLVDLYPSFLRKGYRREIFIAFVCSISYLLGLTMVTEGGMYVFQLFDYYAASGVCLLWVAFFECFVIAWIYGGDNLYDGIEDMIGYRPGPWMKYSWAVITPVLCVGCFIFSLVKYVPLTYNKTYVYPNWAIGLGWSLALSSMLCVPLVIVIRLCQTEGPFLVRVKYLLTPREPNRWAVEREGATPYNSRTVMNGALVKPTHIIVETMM
UniProt Q86VP1, sequence (Q86VP1 whole entry, looked up): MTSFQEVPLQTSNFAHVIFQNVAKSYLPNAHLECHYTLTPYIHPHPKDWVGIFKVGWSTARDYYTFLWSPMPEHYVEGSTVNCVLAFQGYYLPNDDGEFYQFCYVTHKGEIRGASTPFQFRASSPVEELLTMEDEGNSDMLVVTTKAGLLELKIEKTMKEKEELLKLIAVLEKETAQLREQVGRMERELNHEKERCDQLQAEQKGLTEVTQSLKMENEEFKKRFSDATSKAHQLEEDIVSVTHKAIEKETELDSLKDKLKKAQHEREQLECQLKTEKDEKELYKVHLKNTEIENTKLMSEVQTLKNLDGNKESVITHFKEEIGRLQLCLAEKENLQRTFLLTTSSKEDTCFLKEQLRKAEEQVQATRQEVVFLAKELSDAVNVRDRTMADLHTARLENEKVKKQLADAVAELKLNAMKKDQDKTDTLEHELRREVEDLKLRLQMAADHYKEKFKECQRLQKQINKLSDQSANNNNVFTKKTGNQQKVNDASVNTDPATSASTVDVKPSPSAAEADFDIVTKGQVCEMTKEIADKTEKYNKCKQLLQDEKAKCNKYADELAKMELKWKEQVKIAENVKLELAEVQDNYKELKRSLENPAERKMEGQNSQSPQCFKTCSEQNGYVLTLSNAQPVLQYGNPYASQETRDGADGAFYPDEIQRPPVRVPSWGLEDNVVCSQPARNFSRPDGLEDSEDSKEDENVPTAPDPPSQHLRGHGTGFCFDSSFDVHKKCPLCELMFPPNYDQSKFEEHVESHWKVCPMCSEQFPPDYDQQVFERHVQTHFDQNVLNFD
UniProt O14975, sequence (O14975 whole entry, looked up): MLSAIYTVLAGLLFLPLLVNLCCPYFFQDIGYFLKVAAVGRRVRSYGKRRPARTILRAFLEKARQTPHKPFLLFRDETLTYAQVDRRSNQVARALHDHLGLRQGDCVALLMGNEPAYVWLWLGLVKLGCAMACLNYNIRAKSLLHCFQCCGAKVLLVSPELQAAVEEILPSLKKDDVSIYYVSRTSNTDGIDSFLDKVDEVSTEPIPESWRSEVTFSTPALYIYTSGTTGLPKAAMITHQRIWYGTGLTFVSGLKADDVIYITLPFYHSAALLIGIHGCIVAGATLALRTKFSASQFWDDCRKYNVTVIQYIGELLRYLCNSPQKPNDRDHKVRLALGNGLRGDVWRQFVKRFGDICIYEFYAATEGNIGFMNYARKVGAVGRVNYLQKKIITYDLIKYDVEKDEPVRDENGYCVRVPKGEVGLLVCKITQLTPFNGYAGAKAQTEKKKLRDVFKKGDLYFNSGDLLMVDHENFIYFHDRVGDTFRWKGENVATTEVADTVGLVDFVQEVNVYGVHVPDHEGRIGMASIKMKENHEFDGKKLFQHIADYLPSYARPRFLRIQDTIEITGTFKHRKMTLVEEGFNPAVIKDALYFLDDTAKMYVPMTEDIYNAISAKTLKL
UniProt P08047, sequence (P08047 whole entry, looked up): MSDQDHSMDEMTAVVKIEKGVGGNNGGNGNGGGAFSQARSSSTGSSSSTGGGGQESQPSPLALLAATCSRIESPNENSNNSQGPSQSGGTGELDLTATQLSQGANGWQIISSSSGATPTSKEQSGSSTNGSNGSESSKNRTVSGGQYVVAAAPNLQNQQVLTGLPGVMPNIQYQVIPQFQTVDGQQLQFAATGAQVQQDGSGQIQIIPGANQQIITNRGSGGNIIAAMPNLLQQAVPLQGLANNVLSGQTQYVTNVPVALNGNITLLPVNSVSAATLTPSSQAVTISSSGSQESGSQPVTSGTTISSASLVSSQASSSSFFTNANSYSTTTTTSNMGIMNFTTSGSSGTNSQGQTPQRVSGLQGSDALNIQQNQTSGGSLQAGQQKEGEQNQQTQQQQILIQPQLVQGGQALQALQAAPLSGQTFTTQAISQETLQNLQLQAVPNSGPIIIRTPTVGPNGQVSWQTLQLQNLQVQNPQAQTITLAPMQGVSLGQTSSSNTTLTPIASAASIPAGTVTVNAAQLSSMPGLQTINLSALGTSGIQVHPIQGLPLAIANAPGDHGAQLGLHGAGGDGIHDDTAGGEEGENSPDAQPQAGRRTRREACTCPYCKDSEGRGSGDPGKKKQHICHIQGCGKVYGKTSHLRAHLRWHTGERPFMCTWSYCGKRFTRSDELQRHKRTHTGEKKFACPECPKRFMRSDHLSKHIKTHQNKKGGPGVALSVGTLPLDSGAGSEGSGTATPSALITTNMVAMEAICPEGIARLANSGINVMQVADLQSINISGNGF
UniProt Q969Z0, sequence (Q969Z0 whole entry, looked up): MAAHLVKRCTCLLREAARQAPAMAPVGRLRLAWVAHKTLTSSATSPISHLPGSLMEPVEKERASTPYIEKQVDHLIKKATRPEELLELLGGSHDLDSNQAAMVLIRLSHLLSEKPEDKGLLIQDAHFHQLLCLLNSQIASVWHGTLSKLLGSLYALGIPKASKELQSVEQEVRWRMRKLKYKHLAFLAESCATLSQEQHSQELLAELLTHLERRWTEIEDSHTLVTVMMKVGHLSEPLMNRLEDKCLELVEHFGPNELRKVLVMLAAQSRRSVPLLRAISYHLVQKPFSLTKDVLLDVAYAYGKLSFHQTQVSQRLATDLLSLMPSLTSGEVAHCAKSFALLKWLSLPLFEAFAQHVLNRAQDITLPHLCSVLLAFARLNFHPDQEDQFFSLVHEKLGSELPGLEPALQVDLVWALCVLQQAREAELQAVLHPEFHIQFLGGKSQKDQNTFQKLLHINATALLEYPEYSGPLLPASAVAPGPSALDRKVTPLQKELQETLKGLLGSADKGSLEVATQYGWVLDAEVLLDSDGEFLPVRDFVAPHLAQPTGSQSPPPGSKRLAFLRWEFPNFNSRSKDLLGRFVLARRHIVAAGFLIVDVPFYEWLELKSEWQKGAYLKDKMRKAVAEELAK
UniProt Q9NYB0, sequence (Q9NYB0 whole entry, looked up): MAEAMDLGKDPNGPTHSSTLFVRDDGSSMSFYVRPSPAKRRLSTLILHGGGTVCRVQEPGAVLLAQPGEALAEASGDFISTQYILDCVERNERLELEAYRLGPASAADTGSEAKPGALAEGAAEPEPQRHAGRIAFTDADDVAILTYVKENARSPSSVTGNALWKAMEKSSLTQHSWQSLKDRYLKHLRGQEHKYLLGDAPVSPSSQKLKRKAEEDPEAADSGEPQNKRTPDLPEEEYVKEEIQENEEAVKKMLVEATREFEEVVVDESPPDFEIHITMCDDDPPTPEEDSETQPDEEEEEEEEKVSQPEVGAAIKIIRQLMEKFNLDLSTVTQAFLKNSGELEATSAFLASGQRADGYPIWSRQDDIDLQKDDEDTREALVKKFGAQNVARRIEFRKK
UniProt Q15833, sequence (Q15833 whole entry, looked up): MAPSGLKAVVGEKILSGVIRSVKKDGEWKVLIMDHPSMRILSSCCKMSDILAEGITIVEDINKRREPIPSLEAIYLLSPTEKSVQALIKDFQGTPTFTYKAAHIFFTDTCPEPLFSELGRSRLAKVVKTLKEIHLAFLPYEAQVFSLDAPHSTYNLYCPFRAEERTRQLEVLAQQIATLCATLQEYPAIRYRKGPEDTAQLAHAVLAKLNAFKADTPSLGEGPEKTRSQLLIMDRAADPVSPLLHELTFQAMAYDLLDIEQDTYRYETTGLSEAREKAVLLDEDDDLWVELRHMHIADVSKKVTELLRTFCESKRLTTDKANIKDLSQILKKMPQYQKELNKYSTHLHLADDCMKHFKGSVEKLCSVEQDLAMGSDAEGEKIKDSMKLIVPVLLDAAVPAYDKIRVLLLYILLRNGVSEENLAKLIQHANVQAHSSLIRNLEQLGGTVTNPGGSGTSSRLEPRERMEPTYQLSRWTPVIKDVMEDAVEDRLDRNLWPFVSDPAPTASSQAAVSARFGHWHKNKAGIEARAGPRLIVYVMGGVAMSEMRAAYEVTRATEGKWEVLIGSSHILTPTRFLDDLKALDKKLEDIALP
UniProt Q9Y5J6, sequence (Q9Y5J6 whole entry, looked up): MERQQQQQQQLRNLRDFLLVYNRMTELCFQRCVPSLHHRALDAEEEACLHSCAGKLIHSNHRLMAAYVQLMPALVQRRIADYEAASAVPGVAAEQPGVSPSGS

Compound in one assay: CN1CC[C@H](c2c(O)cc(O)c3c(=O)cc(-c4ccccc4Cl)oc23)[C@H](O)C1 [alvocidib]
The assay can be described thus: log2 fold change, soluble protein after heating vs DMSO (PISA); higher = thermal stabilisation; K562 cells, 10 uM, 30 min; active = over 0.2 and 3.5 SD of the protein, either way, in both replicates (recomputed). In short, it runs like this:
(§1)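 Soluble protein was quantified by TMTpro 16plex LC-MS/MS after channel sums were equalised. It was obtained as the supernatant after 21,000xg for 90 min from pooled aliquots of K562 cells (2×10^6 cells/mL, 10 μM compound, 30 min) heated for 3 min across 48°C-58°C and extracted in PBS with 0.5% NP-40 at 4°C. Thermal stability values are relative to control samples and come from duplicates. They are given as log2 fold changes.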
With STXBP2 isoform 3 (UniProt Q15833), the log2 fold change was -0.113.

As to SLC27A2 (UniProt O14975), the log2 fold change is -0.079.

With SNX2 (UniProt O60749), the log2 fold change is -0.089.

On to SLC39A11 (UniProt Q8N1S5), for which the log2 fold change was 0.02.

Consider TBC1D15 isoform 3 (UniProt Q8TC07), for which the log2 fold change was -0.054.

Regarding TBRG4 (UniProt Q969Z0), the log2 fold change is -0.345.

SLC6A6 (UniProt P31641): the log2 fold change is -0.031.

TERF2IP (UniProt Q9NYB0): the log2 fold change was -0.106.

As to SP1 (UniProt P08047), the log2 fold change is 0.023.

For SYNE2 isoform 2 (UniProt Q8WXH0), the log2 fold change was 0.156.

In the case of SULT1A1 (UniProt P50225), the log2 fold change was -0.061.

In the case of TIMM10B (UniProt Q9Y5J6), the log2 fold change is -0.022.

On to TAMM41 isoform 3 (UniProt Q96BW9), for which the log2 fold change is 0.027.

Take TAX1BP1 (UniProt Q86VP1): the log2 fold change was -0.028.

In the case of SNUPN (UniProt O95149), the log2 fold change is -0.061.

Compound in a further assay: CN1CCc2c(c3ccccc3n2Cc2ccc(C(=O)NO)cc2)C1 [Tubastatin A]
Described as above. In outline:
as §1
For the target SUGP1 (UniProt Q8IWZ8), the log2 fold change is 0.052.

Regarding TBC1D9B (UniProt Q66K14), the log2 fold change was 0.063.

STARD3NL (UniProt O95772): the log2 fold change is -0.05.

On to SLC25A4 (UniProt P12235), for which the log2 fold change was -0.138.

For SLC30A10 (UniProt Q6XR72), the log2 fold change was 0.008.

On to SMC5 (UniProt Q8IY18), for which the log2 fold change was -0.034.

Regarding SRPRB (UniProt Q9Y5M8), the log2 fold change is 0.004.

With SPR (UniProt P35270), the log2 fold change is -0.014.

With TANK (UniProt Q92844), the log2 fold change was 0.03.

Consider SLC4A2 (UniProt P04920), for which the log2 fold change is 0.066.

On to TMBIM6 isoform 2 (UniProt P55061), for which the log2 fold change is 0.062.

SLC25A42 (UniProt Q86VD7): the log2 fold change was -0.032.

Regarding SLK isoform 2 (UniProt Q9H2G2), the log2 fold change is 0.025.

With TBCD (UniProt Q9BTW9), the log2 fold change was 0.05.

SUPT16H (UniProt Q9Y5B9): the log2 fold change was 0.374.

With SUOX (UniProt P51687), the log2 fold change was -0.031.

On to STK4 (UniProt Q13043), for which the log2 fold change was 0.039.

As to TK1 (UniProt P04183), the log2 fold change is 0.034.

Regarding SSR3 isoform 2 (UniProt Q9UNL2), the log2 fold change was -0.04.

For SRI (UniProt P30626), the log2 fold change is 0.039.

With TARS2 (UniProt Q9BW92), the log2 fold change was -0.357 (active).

Take SNX11 (UniProt Q9Y5W9): the log2 fold change is -0.014.

TATDN2 (UniProt Q93075): the log2 fold change was -0.094.

Turning to STXBP2 isoform 3 (UniProt Q15833), the log2 fold change was 0.085.

Consider SLC27A2 (UniProt O14975), for which the log2 fold change was -0.015.

As to SNX2 (UniProt O60749), the log2 fold change was 0.004.

Regarding SLC39A11 (UniProt Q8N1S5), the log2 fold change was -0.164.

In the case of TBC1D15 isoform 3 (UniProt Q8TC07), the log2 fold change was -0.011.

As to TBRG4 (UniProt Q969Z0), the log2 fold change is 0.044.

SLC6A6 (UniProt P31641): the log2 fold change was -0.143.

On to TERF2IP (UniProt Q9NYB0), for which the log2 fold change is 0.128.

On to SP1 (UniProt P08047), for which the log2 fold change is -0.054.

For the target SYNE2 isoform 2 (UniProt Q8WXH0), the log2 fold change was 0.071.

In the case of SULT1A1 (UniProt P50225), the log2 fold change is -0.004.

Turning to TIMM10B (UniProt Q9Y5J6), the log2 fold change is 0.109.

As to TAMM41 isoform 3 (UniProt Q96BW9), the log2 fold change is -0.043.

On to TAX1BP1 (UniProt Q86VP1), for which the log2 fold change is -0.01.

Regarding SNUPN (UniProt O95149), the log2 fold change was -0.036.

Compound in a further assay: CNC(=O)C1=CC=CC=C1NC2=NC(=NC=C2Cl)NC3=C(C=C(C=C3)N4CCOCC4)OC
The description is as above. In short, it runs like this:
as §1
As to SUGP1 (UniProt Q8IWZ8), the log2 fold change is -0.043.

In the case of TBC1D9B (UniProt Q66K14), the log2 fold change was -0.07.

Consider STARD3NL (UniProt O95772), for which the log2 fold change was 0.013.

With SLC25A4 (UniProt P12235), the log2 fold change is 0.044.

With SLC30A10 (UniProt Q6XR72), the log2 fold change was -0.025.

Consider SMC5 (UniProt Q8IY18), for which the log2 fold change was 0.056.

For SRPRB (UniProt Q9Y5M8), the log2 fold change is 0.087.

As for SPR (UniProt P35270), the log2 fold change was -0.053.

Turning to TANK (UniProt Q92844), the log2 fold change was 0.236.

In the case of SLC4A2 (UniProt P04920), the log2 fold change was -0.006.

TMBIM6 isoform 2 (UniProt P55061): the log2 fold change is -0.004.

As to SLC25A42 (UniProt Q86VD7), the log2 fold change is 0.005.

As for SLK isoform 2 (UniProt Q9H2G2), the log2 fold change is 0.079.

Regarding TBCD (UniProt Q9BTW9), the log2 fold change was -0.016.

As for SUPT16H (UniProt Q9Y5B9), the log2 fold change was 0.034.

Turning to SUOX (UniProt P51687), the log2 fold change was -0.01.

With STK4 (UniProt Q13043), the log2 fold change was 0.01.

In the case of TK1 (UniProt P04183), the log2 fold change was -0.013.

As for SSR3 isoform 2 (UniProt Q9UNL2), the log2 fold change was 0.006.

With SRI (UniProt P30626), the log2 fold change was 0.034.

For TARS2 (UniProt Q9BW92), the log2 fold change is 0.03.

As to SNX11 (UniProt Q9Y5W9), the log2 fold change is 0.011.

Regarding TATDN2 (UniProt Q93075), the log2 fold change is -0.002.

With STXBP2 isoform 3 (UniProt Q15833), the log2 fold change is -0.091.

Take SLC27A2 (UniProt O14975): the log2 fold change is 0.144.

As to SNX2 (UniProt O60749), the log2 fold change is -0.114.

On to SLC39A11 (UniProt Q8N1S5), for which the log2 fold change is -0.223.

Consider TBC1D15 isoform 3 (UniProt Q8TC07), for which the log2 fold change is -0.014.

As for TBRG4 (UniProt Q969Z0), the log2 fold change was -0.177.

For SLC6A6 (UniProt P31641), the log2 fold change is -0.029.

In the case of TERF2IP (UniProt Q9NYB0), the log2 fold change is 0.008.

Regarding SP1 (UniProt P08047), the log2 fold change is -0.015.

Regarding SYNE2 isoform 2 (UniProt Q8WXH0), the log2 fold change is -0.109.

For the target SULT1A1 (UniProt P50225), the log2 fold change is 0.105.

As to TIMM10B (UniProt Q9Y5J6), the log2 fold change was 0.484 (active).

With TAMM41 isoform 3 (UniProt Q96BW9), the log2 fold change is -0.037.

As to TAX1BP1 (UniProt Q86VP1), the log2 fold change is -0.016.

Regarding SNUPN (UniProt O95149), the log2 fold change is -0.019.
